TIM10 inh: growth inhibitors of isogenic TIM10 control yeast, primary screen, counter-screen for tim10-1 yeast inhibitor project, luminescence, uHTS. AID 463195, 2010. inhibition, % at 10 µM. 1.4% of 330,000 active. S. cerevisiae TIM10 strain growth, BacTiter-Glo luminescence, 24 h;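 active = inhibition of 40% or more at the single tested concentration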;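 also: wild-type TIM10 isogenic control strain grown at permissive 25 °C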
MPTP block: mitochondrial permeability transition pore inhibitors, primary screen, biochemical, isolated mouse mitochondria, absorbance. 1.4% of 360,000 active. Ca2+ swelling absorbance, 30 min. inhibition, % at 10 µM;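 active = inhibition of 50% or more, scaled per plate between neutral and stimulator controls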
tim10-1 inh: growth inhibitors of tim10-1 mutant yeast, primary screen, luminescence, uHTS; S. cerevisiae tim10-1 ts strain growth, BacTiter-Glo, 24 h; inhibition, % at 20 µM; 2.2% of 330,000 active; AID 463190, 2010;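 active = inhibition of at least 40%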;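 also: mutant grown at 25 °C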
Mdm2 MdmX PPI: inhibitors of human Mdm2-MdmX association, primary screen, cell-based, luminescence, split luciferase, SaOS-2, uHTS; inhibition, % at 8 µM; 3% of 330,000 active; AID 485346, 2010; Protein Mdm4 (Homo sapiens) + E3 ubiquitin-protein ligase Mdm2 (Homo sapiens), …; SaOS-2 split-luciferase Mdm2/MdmX complementation;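 active = inhibition of at least 50% at 8 µM in the primary screen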
Target sequence (O15151 whole entry, looked up): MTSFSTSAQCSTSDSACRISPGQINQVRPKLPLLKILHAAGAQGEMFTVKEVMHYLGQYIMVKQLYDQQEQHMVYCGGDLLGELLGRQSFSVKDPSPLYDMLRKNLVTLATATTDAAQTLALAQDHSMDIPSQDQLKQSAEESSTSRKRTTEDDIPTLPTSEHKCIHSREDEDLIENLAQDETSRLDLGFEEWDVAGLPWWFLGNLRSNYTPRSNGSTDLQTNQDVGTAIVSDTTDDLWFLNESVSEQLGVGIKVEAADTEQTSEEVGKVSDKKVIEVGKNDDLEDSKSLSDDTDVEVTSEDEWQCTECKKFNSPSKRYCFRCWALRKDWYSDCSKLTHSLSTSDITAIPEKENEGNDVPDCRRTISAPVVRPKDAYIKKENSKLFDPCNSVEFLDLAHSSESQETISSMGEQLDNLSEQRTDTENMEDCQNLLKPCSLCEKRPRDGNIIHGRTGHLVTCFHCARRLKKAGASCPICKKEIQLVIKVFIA
Target sequence (Q00987 whole entry, looked up): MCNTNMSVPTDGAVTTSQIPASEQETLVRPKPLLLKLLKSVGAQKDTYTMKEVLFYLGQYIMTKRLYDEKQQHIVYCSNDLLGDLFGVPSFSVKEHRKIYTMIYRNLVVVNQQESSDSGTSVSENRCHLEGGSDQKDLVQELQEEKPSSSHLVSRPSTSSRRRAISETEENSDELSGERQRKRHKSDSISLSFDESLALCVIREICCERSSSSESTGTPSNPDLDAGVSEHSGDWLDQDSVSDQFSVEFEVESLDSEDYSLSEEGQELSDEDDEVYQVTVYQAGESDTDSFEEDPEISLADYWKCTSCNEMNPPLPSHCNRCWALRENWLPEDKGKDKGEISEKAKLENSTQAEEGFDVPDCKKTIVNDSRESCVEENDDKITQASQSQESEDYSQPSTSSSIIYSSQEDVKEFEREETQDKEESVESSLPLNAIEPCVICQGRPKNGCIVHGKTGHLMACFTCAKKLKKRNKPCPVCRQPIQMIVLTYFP
tim23-1 inh: growth inhibitors of tim23-1 mutant yeast, primary screen, luminescence, uHTS; 1.3% of 330,000 active; S. cerevisiae tim23-1 growth, BacTiter-Glo luminescence, 24 h; AID 463212, 2010; inhibition, % at 20 µM;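 active = growth inhibition of the mutant yeast at or above 50%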;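 also: temperature-sensitive mutant grown at 25 °C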
tim23-1 conf: tim23-1 mutant yeast growth inhibitors, confirmation, luminescence, single concentration. shares compounds with tim23-1 inh. S. cerevisiae tim23-1 growth, BacTiter-Glo luminescence, 24 h. inhibition, % at 20 µM. 83% of 4,400 active. AID 463218, 2010;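 active = inhibition above about 39% in either of two replicate wells at 20 µM, limit read from the data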;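 also: temperature-sensitive tim23-1 mutant grown at 25 °C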
Large screens that a line does not name were inactive (follow-up assays come after a bar, where shown). Shown are actives, neighbours in structure and some others; about 6.3% of the full set was active somewhere.

COc1cc(/C=C(\C#N)C(=O)N2CCc3ccccc32)ccc1O	tim23-1 inh 55.3 | tim23-1 conf 59.6
Cc1cc(C)nc(NC(=O)c2ccc([N+](=O)[O-])o2)n1	none
CC1CCN(CCOc2cccc(Br)c2)CC1	none
[O-][n+]1ccc(CC(O)(C(F)(F)F)C(F)(F)F)cc1	none (no result: TIM10 inh, tim10-1 inh, Mdm2 MdmX PPI, tim23-1 inh)
COc1ccc(/C=N/NC(=O)NC23CC4CC(CC(C4)C2)C3)c(OC)c1	tim23-1 inh 55.4 | tim23-1 conf 44.7
CCC(C)Nc1nc(Cl)nc(NCCOc2ccccc2)n1 (centres undefined)	none
CC(=O)Nc1cc(-c2ccccc2)cn2c(-c3cccc(C(C)=O)c3)cnc12	none (no result: TIM10 inh, tim10-1 inh, Mdm2 MdmX PPI, tim23-1 inh)
CCOC1=C2[C@H](c3ccccc3)N(S(=O)(=O)c3ccc(C)cc3)C(C(C)(C)C)[C@H]2C(C#N)(C#N)C(C#N)(C#N)C1 (some centres undefined)	none (no result: TIM10 inh, tim10-1 inh, Mdm2 MdmX PPI, tim23-1 inh)
CC1CCCc2sc3nc(NCc4ccco4)n4ncnc4c3c21 (centres undefined)	tim23-1 inh 50.5 | tim23-1 conf 48.7
CC1=C(C(=O)N2CCOCC2)CC(CC(=O)NC2CCCCC2)C(=O)N1CCCN1CCCC1=O (centres undefined)	none (no result: TIM10 inh, tim10-1 inh, Mdm2 MdmX PPI, tim23-1 inh)
O=[N+]([O-])c1ccc(CNc2cccc(Cl)c2)s1	tim23-1 inh 56.5 | tim23-1 conf 56.2
CCCCCNC(=O)C(c1cccc2ccccc12)n1c(=O)c(-c2cc3ccccc3[nH]2)nc2ccccc21 (centres undefined)	none (no result: TIM10 inh, tim10-1 inh, Mdm2 MdmX PPI, tim23-1 inh)
Cc1[nH]n(-c2ccccc2)c(=O)c1C(c1cccc([N+](=O)[O-])c1)c1c(C)[nH]n(-c2ccccc2)c1=O	tim23-1 inh 56.4 | tim23-1 conf 60.2
COc1cc(NC(=O)COc2cc(C)cc3oc(=O)cc(C)c23)cc(OC)c1OC	none (no result: TIM10 inh, tim10-1 inh, Mdm2 MdmX PPI, tim23-1 inh)
COc1ccc(N2CCN(c3nc4cc(C)ccc4cc3C=O)CC2)cc1	tim23-1 inh 52.0 | tim23-1 conf 45.0
O=C(CCN1CCN(C(c2ccccc2)c2ccccc2)CC1)N/N=C/c1ccc(O)cc1	none
COc1cccc(C2=NN(C(=O)c3ccco3)C(c3ccco3)C2)c1 (centres undefined)	tim23-1 inh 51.8 | tim23-1 conf 41.4
FC(F)(F)c1cc(Nc2ccccc2)nc(-c2ccccn2)n1	tim23-1 inh 50.9 | tim23-1 conf inactive
Cc1nc(-c2ccc(NC(=O)c3ccc(Br)o3)cc2)cs1	tim23-1 inh 61.5 | tim23-1 conf 56.1
CC1CCCCN1C(=O)c1cc(-c2ccc3c(c2)OCO3)on1 (centres undefined)	tim23-1 inh 92.0 | tim23-1 conf inactive
Nc1nc2c(s1)CCc1ccccc1-2	none
COc1cccc(Nc2nc(-c3ccc(O)cc3)cs2)c1	tim23-1 inh 54.5 | tim23-1 conf 53.4
Cc1nn(-c2ccc(F)cc2)c(C)c1NS(=O)(=O)c1ccc2ccccc2c1	tim23-1 inh 65.6 | tim23-1 conf 60.4
Clc1ccc(Cn2ncc3c(N4CCCC4)ncnc32)cc1	none
COc1ccc(CN2CCC2(C)C(=O)NCc2ccc3c(c2)OCO3)c2ccccc12 (centres undefined)	none (no result: TIM10 inh, tim10-1 inh, Mdm2 MdmX PPI, tim23-1 inh)
Clc1cccc(-c2cc3nc4c(c(NCc5ccco5)n3n2)CCCC4)c1	tim23-1 inh 52.3 | tim23-1 conf 59.0
CC1(C)c2cc(Cl)ccc2-n2c1cc(O)c(-c1ccccc1)c2=O	tim23-1 inh 61.7 | tim23-1 conf 57.5
O=C(c1ccccc1)N1C(=O)C(c2ccccc2)Oc2ccccc21 (centres undefined)	tim23-1 inh 79.6 | tim23-1 conf 56.8
C(=N\N1CCN(C2c3ccccc3-c3ccccc32)CC1)/c1ccccn1	tim23-1 inh 54.3 | tim23-1 conf inactive
O=C(Nc1cccc(F)c1)N1CC=C(c2ccc(Cl)cc2)CC1	tim23-1 inh 59.1 | tim23-1 conf 72.1
CCOC(=O)[C@H]1[C@H]2COc3ccc(Br)cc3[C@@H]2N2C(=O)N(c3ccccc3)C(=O)[C@@]12C	tim23-1 inh 50.4 | tim23-1 conf inactive
COC(=O)c1ccc2nc(-c3ccco3)c(Cc3cccc(F)c3)n2c1	none (no result: TIM10 inh, tim10-1 inh, Mdm2 MdmX PPI, tim23-1 inh)
CCc1ccc2c(c1)/C(=C/C(=O)c1cccs1)C(=O)N2	tim23-1 inh 54.1 | tim23-1 conf inactive
c1ccc(N2CCN(c3nc(NCc4ccco4)c4ccccc4n3)CC2)cc1	none
O=[N+]([O-])c1ccc(CNc2ccc(F)cc2)s1	tim23-1 inh 51.1 | tim23-1 conf 45.5
O=C(Nc1ccc(-c2nc3ccccc3[nH]2)cc1)C1CCCO1 (centres undefined)	tim23-1 inh 52.9 | tim23-1 conf 40.8
Cc1cc(C(=O)COC(=O)c2ccc([N+](=O)[O-])o2)c(C)n1CC1CCCO1 (centres undefined)	tim23-1 inh 54.2 | tim23-1 conf 55.0
Cc1cc(C)c2oc(-c3cccc(N)c3)nc2c1	tim23-1 inh 64.0 | tim23-1 conf 60.1
N#CCCN1CCC(NC(=O)OCc2ccccc2)CCC1=O (centres undefined)	none
Cc1cc(NC(=O)c2ccc(Cl)cc2)n(-c2ccccc2)n1	none
Cc1nc(Nc2ccc3c(c2)OCCO3)c2c(C)c(C)sc2n1	tim23-1 inh 54.7 | tim23-1 conf 49.2
Clc1cccc(Cl)c1C1Nc2cccc3cccc(c23)N1	tim23-1 inh 52.7 | tim23-1 conf 75.0
COC(=O)c1c(C)[nH]c(C(=O)OC(C)C(=O)NC2CCCCC2C)c1C (centres undefined)	none (no result: TIM10 inh, tim10-1 inh, Mdm2 MdmX PPI, tim23-1 inh)
COCCn1c(C)cc(C(=O)COC(=O)c2ccc([N+](=O)[O-])o2)c1C	tim23-1 inh 51.8 | tim23-1 conf 58.6
CCCCOc1ccc(N=Nc2ccc(N)nc2N)cn1	tim23-1 inh 80.1 | tim23-1 conf 70.2
CCOc1ccc(NC(=O)Nc2cc(C)ccc2F)cc1	none
COc1ccc(-c2cc3ccccc3[nH]2)cc1	none
Cc1ccc(NC(=O)CC2S/C(=N/N=C/c3ccco3)NC2=O)cc1Cl (centres undefined)	none
O=C(CC(=O)c1ccccc1O)c1ccc(F)cc1	tim23-1 inh 60.9 | tim23-1 conf 57.2
O=C(CC1C[C@H](C(=O)N2CCOCC2)[C@@]2(CCC3CCCC3)c3[nH]c4ccccc4c3CCN2C1=O)NCc1ccco1 (some centres undefined)	none
CCN1CCC2(CC1)N=C(c1ccc(F)cc1)C(=S)N2C(=O)c1ccc(C(C)(C)C)cc1	tim23-1 inh 52.8 | tim23-1 conf inactive
O=C(O)c1ccc(N2CCN(c3ccc(Cl)cc3)CC2)c([N+](=O)[O-])c1	none
CC1(C)CC(=O)C=C(c2ccc3[nH]ccc3c2)C1	tim23-1 inh 54.1 | tim23-1 conf inactive
COc1cc(OC)cc(C(=O)Nc2ccc(-n3cnnn3)c(C)c2)c1	none
CSc1cccc(CN2CCC(n3nccc3NC(=O)C3CC3)CC2)c1	tim23-1 inh 50.2 | tim23-1 conf inactive
Cc1nc(C(F)(F)F)ccc1C(=O)N1CCC1(C)C(=O)NS(=O)(=O)c1ccc(C(C)(C)C)cc1 (centres undefined)	none (no result: TIM10 inh, tim10-1 inh, Mdm2 MdmX PPI, tim23-1 inh)
Cc1ccc(S(=O)(=O)NCCNC(=O)c2ccccc2)cc1	none
C/C(=N\OCC(=O)N/N=C/c1ccccc1O)c1cccs1	tim23-1 inh 56.4 | tim23-1 conf 57.1
